Many of the other results were omitted from the sample, so hits are more common in it than they were.
Cruzain inh noDet: qHTS Assay for Promiscuous and Specific Inhibitors of Cruzain (without detergent); purified cruzain, Z-FR-AMC fluorescence, no detergent; 200,000 tested, 2.3% active; Cruzipain (Trypanosoma cruzi), P25779; Potency, µM, for the others: max response, negative = inhibition, most hits filed as inhibitors;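 note: plate controls were enzyme without inhibitor for no effect and buffer without enzyme for full effect; nearly all actives have a fitted effect of over 40% in size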
Target sequence (P25779 123-467 limits assumed): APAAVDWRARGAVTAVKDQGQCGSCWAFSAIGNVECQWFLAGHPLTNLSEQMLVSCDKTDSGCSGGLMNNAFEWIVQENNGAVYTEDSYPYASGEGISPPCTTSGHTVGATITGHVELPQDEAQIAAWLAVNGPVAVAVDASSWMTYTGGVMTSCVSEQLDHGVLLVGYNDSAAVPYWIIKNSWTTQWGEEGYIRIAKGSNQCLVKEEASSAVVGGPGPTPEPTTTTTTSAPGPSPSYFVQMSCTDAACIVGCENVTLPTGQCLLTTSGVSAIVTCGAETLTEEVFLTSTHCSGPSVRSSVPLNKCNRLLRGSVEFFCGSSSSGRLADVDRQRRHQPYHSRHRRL
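Detergent-free condition (0.00005% Triton X-100) in acetate buffer pH 5.5 with DTT. 1.5 nM enzyme and compound were pre-mixed 15 min, then 2 uM Z-FR-AMC substrate added; reaction progress from fluorescence change between first and third reads (60 s).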
NS1 function inh: qHTS Assay for Inhibitors of Influenza NS1 Protein Function. Potency, µM (doses to about 46.1 µM), inactives show at the top dose activity, positive = more growth. AID 2326, 2010. 270,000 tested, 0.4% active; calls by dose curve; note: actives are rising curves; nearly all actives have a fitted effect of over 50% in size
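OD600 was taken as the measure of yeast growth restored by compound in an NS1-expressing S. cerevisiae strain. Cells had been washed out of glucose medium and diluted 1:100 into galactose -URA medium, pH 6.0.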
Cruzain inh Det: qHTS Assay for Promiscuous and Specific Inhibitors of Cruzain (with detergent). Potency, µM, without a hit: max response, negative = inhibition, most hits filed as inhibitors. Cruzipain (Trypanosoma cruzi), P25779. 200,000 tested, 0.43% active. AID 1478, 2009. purified cruzain, Z-FR-AMC fluorescence, 0.01% Triton;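 note: plate controls were neutral wells for no effect and buffer without enzyme for full effect; nearly all actives have a fitted effect of over 40% in size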
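Steps: dispense cruzain (1.5 nM final) in acetate buffer pH 5.5 with DTT and 0.01% Triton X-100; pin-transfer compounds; incubate 15 min RT; add Z-FR-AMC (2 uM final); read fluorescence every 30 s, using the 60 s intensity change.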
Active calls of the source: *; ? = inconclusive; nt = no result shown. Unless noted, calls come from the whole dose curve; as a rule, active = well fitted curve in the direction sought with a large enough effect; inconclusive = small, poorly fitted or top-dose-only effect, or another doubt; inactive = no such curve, though single readings can be large; an effect the other way counts as inactive or inconclusive. Potency is the fitted concentration of half-maximal effect.

SMILES	Cruzain inh noDet	NS1 function inh	Cruzain inh Det
COc1cccc(/C=N/NC(=O)N/N=C/c2cccc(OC)c2O)c1O	nt	6%	nt
COc1ccccc1N1CCN(C(=O)c2ccc3nc(-c4ccco4)c(-c4ccco4)nc3c2)CC1	?	14µM*	13µM*
O=c1c2ccccc2nc(SCc2nc(-c3ccccc3)no2)n1-c1ccc(F)cc1	25µM*	-43%	-3%
COc1ccc(/C=N/NC(=O)c2ccc(CN3c4cccc5cccc(c45)S3(=O)=O)cc2)cc1	16µM*	?	-9%
COCCN1CN=C(Nc2nc3ccccc3s2)NC1	16µM*	-7%	?
CC1CCCN(CCCNC(=O)c2cc(Sc3ccc(F)cc3)nc3ccccc23)C1 (stereo not given)	-4%	nt	1%
O[C@H](CN1CC1)[C@@H](O)CN1CC1	2%	-5%	0%
Cc1ccc2nc(C3CCCN(C(=O)NCc4ccccc4)C3)[nH]c2c1 (stereo not given)	6.3µM*	1%	?
COc1ccc(Oc2ncc3nc(C)c(=O)n(Cc4cccs4)c3n2)cc1	13%	nt	-6%
NC(=S)N/N=C\c1ccccc1OCc1ccccc1	1.3µM*	10%	3.2µM*
COc1ccccc1CN1CCCC2(CCN(C(=O)c3cnccn3)CC2)C1	-1%	nt	1%
CSc1ccc(-c2nc3cccc(C)n3c2Nc2ccc(Cl)cc2)cc1	-8%	nt	-10%
Cc1ccc(-n2c(O)c(/C=N/NC(=O)C3COc4ccccc4O3)c3ccccc3c2=O)cc1 (stereo not given)	12%	?	-8%
COc1ccc(N2CCN(Cc3cc(=O)oc4cc5c(cc34)CCCC5)CC2)cc1	13µM*	?	0%
CCCCC/C=C\C/C=C\C/C=C\CCCCCCC(=O)NCC(=O)O	4%	nt	-7%
CCOc1ccc(-c2cc(NC(=O)Nc3cccc(C(C)=O)c3)c(C(=O)OC)s2)cc1	20%	nt	-2%
Cn1c(SCC(=O)NCc2cccs2)nnc1-c1cccs1	-2%	-16%	3%
N/C(=N\N=C\c1ccco1)SC1CC(=O)N(c2ccccc2)C1=O (stereo not given)	nt	4%	nt
COC(=O)CSc1nnc(-c2c[nH]c3ccccc23)o1	nt	-12%	nt
Cc1ccc(-c2nn(-c3ccccc3)cc2/C=C2\SC(=S)N(CC(=O)O)C2=O)cc1	nt	10%	nt
COc1ccc2cc(C(=O)NCc3ccc4c(c3)CCN4C(=O)c3ccc(C)cc3)[nH]c2c1	13µM*	nt	-2%
COc1ccc(/C(C)=N/N=C(\C)c2ccc(OC)cc2OC)c(OC)c1	-1%	3%	-7%
CCn1c(=O)n(-c2ccc(F)cc2)c(=O)c2sc3ccccc3c21	12%	nt	-1%
O=C(O)c1cc[c]([Hg][S]c2ncnc3nc[nH]c23)cc1	18%	-15%	-1%
CCc1cccc2sc(NC(=O)c3ccc(N4C(=O)CCC4=O)cc3)nc12	7.9µM*	-7%	2%
SMILES	Cruzain inh noDet	NS1 function inh	Cruzain inh Det
Cc1ccc(C)c(CN2C(=O)c3ccccc3S(=O)(=O)c3ccc(C(=O)NCCC4=CCCCC4)cc32)c1	32µM*	nt	0%
Cc1ccccc1OCc1nnc(SCC(=O)Nc2ccc3nc(SCC(=O)Nc4ccccc4)sc3c2)n1C	25µM*	2%	0%
CCCCNC(=O)C(c1ccc(OCC(=O)OC)c(C(=O)OC)c1)N(Cc1ccccc1)C(=O)CCCCCN1C(=O)NC(c2ccc(-c3ccccc3)cc2)C(C(=O)OCc2ccccc2)=C1C (stereo not given)	-8%	nt	-23%
CCN(CC)CCCNC(=S)N1CCn2c(nc3ccccc32)C1	-4%	16%	13µM*
CCOC(=O)C(Cc1ccc(O)cc1)NC(=O)CNC(=O)C(CC(C)C)NC(=O)OC(C)(C)C (stereo not given)	10µM*	-2%	13µM*
CC(=O)Nc1c(C(=O)Nc2cccc(C)c2)nnn1-c1ccc(C)cc1	?	nt	-9%
CCOc1cc(/C=N/NC(N)=O)cc(Br)c1OCC(=O)Nc1cccc2ccccc12	6.3µM*	8%	-3%
COc1ccc(C(=O)/C=C/c2ccc(OC)cc2OC)c(O)c1	nt	1%	nt
COc1ncc2nc(-c3ccc(Cl)cc3)c(=O)n(Cc3cccs3)c2n1	1%	nt	4%
COc1ccc(NC(=O)Cn2cc(S(=O)(=O)c3ccccc3)c(=O)c3cc(C)ccc32)cc1Cl	25µM*	nt	-4%
Cc1cccc(-n2cc(-c3ccccc3)nc2SCC(=O)Nc2ccccc2Cl)c1	-11%	nt	0%
Cc1c(C(=O)N(C)c2cccc(C(F)(F)F)c2)sc2nc3n(c(=O)c12)CCCCC3	?	nt	-12%
Cc1cc(Cl)c(OCCCN(C)C)c(Br)c1	5µM*	4%	0%
COc1ccc(OC)c(NC(=O)C(=O)N/N=C/c2ccccc2[N+](=O)[O-])c1	-20%	-1%	1%
CCOC(=O)c1ccc(NC(=O)C(C)N(c2ccc(OCC)cc2)S(C)(=O)=O)cc1 (stereo not given)	3%	nt	-13%
CN1CCN(CCCNC(=O)C2CCN(c3nnc(-n4cccc4)s3)CC2)CC1	-14%	13%	-2%
O=C(c1ccc2c(c1)N(Cc1cccc(Cl)c1)C(=O)c1ccccc1S2(=O)=O)N1CCCCC1	2%	nt	-4%
Cc1ccccc1-c1noc(-c2nnn(-c3ccccc3C)c2N)n1	6%	nt	1%
O=C(Cn1c(=O)oc2ccccc21)N1CCCCC1	13%	7%	11%
COc1ccc2c(c1)CCc1c(C(=O)Nc3c(C)nn(Cc4ccc(Cl)cc4)c3C)noc1-2	2%	nt	-5%
COc1ccc(-c2nc3n(n2)C(c2ccccc2OC)C(C(=O)Nc2cccnc2)=C(C)N3)cc1 (stereo not given)	?	nt	-6%
O=C(CN1C(=O)CC(c2ccco2)Sc2ccccc21)Nc1cccc(C(F)(F)F)c1 (stereo not given)	-10%	nt	-7%
Cc1sc(NC(=S)NC(=O)c2ccc(C(C)(C)C)cc2)c(C#N)c1C	10µM*	6%	1%
Cn1c(=O)n(C)c2cc(NS(=O)(=O)c3ccc(C(C)(C)C)cc3)c(NCc3ccccc3)cc21	-28%	nt	-9%
CC1=C(CC[C@H](C)CO)O[C@@H]2C[C@@H]3[C@H]4CC[C@H]5C[C@@H](O)CC[C@]5(C)[C@@H]4CC(=O)[C@@]3(C)[C@@H]12	-5%	-11%	2%
SMILES	Cruzain inh noDet	NS1 function inh	Cruzain inh Det
O=C(O)c1cc(N/N=C/c2ccc3c(c2)OCCO3)ccc1Cl	-1%	15%	-8%
CCOc1ccccc1N/C(=N/c1nc(C)cc(C)n1)NC(=O)Nc1ccc(Cl)c(Cl)c1	4µM*	0%	1%
CN(C)c1ccc(C(=S)N2CCN(c3ccccc3)CC2)cc1	-3%	-15%	-4%
CNC(=S)NNC(=O)c1oc2nc(-c3ccccc3)cc(C)c2c1N	nt	2%	nt
Cc1cc(NC(=O)CSc2nc3cc(Cl)ccc3s2)no1	10µM*	-4%	1%
CCc1ccccc1NC(=O)c1ccc2c(c1)N(Cc1cc(C)ccc1C)C(=O)c1ccccc1S2(=O)=O	16µM*	nt	0%
O[C@@H]1[C@@H](OCc2ccccc2)OC[C@H](O)[C@@H]1O	-6%	-11%	7%
Cc1ccc2nc(C3CCN(C(=O)NCc4ccccc4)CC3)[nH]c2c1	-3%	-4%	0%
CCc1nnc(SC(CC)C(=O)Nc2ccc(OC)c(Cl)c2)c2cc3occc3n12 (stereo not given)	-26%	nt	-5%
O=C1c2ccccc2C(=O)N1c1ccc(-c2nc3ccccc3o2)cc1	5%	2%	4%
O=C(Nc1nnc(C2CC2)s1)C1CC(=O)N(c2ccc3c(c2)OCCO3)C1 (stereo not given)	-9%	27%	-1%
CC(C)c1ccccc1NC(=O)COc1ccc2c(=O)c(Oc3ccc4ccccc4c3)coc2c1	32µM*	-1%	-3%
N#Cc1c(Sc2ncc(C(F)(F)F)cc2Cl)nsc1C/C=N\OCc1c(F)cccc1Cl	4µM*	14%	-6%
